Assay in all cases: DAPPL (digital affinity profiling via proximity ligation, sequencing); 10 mM Tris-HCl pH 7.5, 50 mM NaCl, 1 mM DTT, 4% glycerol, room temperature, 30 min; GST-TFs on glutathione beads, 16-mer random dsDNA library, 0.1% formaldehyde crosslink after washing; high values mean tight binding
Conditions in all cases: protein: recombinant; tags: N-terminal GST; dsDNA, one strand shown

The target in one assay is T1, FLI1 (Homo sapiens, UniProt Q01543 1-452).
T1 sequence: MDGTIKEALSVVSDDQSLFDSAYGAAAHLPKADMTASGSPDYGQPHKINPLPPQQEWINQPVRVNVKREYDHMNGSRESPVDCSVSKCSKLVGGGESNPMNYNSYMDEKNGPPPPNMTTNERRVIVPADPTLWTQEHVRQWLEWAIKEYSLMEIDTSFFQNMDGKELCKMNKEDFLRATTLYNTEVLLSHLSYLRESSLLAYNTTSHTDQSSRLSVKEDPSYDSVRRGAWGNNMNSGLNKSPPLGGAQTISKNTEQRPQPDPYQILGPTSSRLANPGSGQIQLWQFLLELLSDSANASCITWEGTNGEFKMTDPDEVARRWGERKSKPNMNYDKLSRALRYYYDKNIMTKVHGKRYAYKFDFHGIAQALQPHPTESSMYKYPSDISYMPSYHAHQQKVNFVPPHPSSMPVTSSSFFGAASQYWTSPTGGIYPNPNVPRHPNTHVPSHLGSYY
The gist of the method: (§1)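 Binding signal is each hexamer's read frequency for a factor divided by its frequency in the tag-only sample. The factors were GST-fused human transcription factors from yeast, captured on glutathione beads, DNA-barcoded and pooled with that sample. Pools were incubated with 200 nmole of a random double-stranded 16-mer DNA library in Tris/NaCl/DTT/glycerol buffer at room temperature for 30 min, then washed, crosslinked with 0.1% formaldehyde, proximity-ligated with BsaI/T4 ligase (1 h, 37 °C), PCR-amplified and sequenced on an Illumina NextSeq500.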

Another assay has as its target T2, ELK1 (Homo sapiens, UniProt P19419 1-428).
T2 sequence: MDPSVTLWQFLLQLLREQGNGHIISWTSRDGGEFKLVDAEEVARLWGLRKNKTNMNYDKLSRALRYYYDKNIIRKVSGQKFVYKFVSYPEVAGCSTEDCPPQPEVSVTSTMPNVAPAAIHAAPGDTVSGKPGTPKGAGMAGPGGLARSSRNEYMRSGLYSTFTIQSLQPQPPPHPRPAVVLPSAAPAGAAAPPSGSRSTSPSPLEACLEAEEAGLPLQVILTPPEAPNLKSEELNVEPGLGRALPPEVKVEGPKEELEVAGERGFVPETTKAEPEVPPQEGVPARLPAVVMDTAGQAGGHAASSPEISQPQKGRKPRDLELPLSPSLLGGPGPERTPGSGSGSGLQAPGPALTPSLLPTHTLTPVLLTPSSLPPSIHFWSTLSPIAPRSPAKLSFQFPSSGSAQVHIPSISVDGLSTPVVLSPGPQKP
The method, boiled down: as §1

The target in the next assay is T3, GABPA (Homo sapiens, UniProt Q06546 1-454).
T3 sequence: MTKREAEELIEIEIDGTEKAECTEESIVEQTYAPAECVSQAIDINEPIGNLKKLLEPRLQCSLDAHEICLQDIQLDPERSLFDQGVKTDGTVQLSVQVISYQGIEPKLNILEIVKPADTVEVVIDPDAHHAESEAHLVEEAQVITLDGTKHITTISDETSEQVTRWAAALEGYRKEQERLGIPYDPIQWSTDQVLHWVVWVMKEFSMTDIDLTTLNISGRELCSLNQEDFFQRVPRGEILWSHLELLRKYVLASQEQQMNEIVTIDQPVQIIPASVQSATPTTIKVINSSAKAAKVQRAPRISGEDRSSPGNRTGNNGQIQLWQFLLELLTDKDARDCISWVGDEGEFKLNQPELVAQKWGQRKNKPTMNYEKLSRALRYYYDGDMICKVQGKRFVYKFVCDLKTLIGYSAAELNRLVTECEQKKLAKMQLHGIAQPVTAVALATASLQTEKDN
The method, boiled down: as §1

The target in another assay is T4, ERG (Homo sapiens, UniProt P11308 1-479).
T4 sequence: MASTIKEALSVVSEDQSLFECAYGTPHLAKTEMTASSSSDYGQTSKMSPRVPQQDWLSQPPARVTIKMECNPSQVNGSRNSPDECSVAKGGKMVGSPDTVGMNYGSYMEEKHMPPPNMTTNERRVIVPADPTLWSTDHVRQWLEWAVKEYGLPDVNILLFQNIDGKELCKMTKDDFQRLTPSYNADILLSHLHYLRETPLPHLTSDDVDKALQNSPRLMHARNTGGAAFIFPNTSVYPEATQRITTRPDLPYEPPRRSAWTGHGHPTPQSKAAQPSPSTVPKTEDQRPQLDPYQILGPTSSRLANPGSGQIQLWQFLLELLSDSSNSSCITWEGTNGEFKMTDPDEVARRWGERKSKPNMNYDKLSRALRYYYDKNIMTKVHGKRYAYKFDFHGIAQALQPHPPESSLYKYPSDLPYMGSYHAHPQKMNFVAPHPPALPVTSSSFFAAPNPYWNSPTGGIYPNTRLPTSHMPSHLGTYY
The method, boiled down:
as §1

The target in another assay is ELF1 (Homo sapiens, UniProt P32519 1-619). The method, boiled down:
as §1

The target in the next assay is T5, EHF (Homo sapiens, UniProt Q9NZC4 1-300).
T5 sequence: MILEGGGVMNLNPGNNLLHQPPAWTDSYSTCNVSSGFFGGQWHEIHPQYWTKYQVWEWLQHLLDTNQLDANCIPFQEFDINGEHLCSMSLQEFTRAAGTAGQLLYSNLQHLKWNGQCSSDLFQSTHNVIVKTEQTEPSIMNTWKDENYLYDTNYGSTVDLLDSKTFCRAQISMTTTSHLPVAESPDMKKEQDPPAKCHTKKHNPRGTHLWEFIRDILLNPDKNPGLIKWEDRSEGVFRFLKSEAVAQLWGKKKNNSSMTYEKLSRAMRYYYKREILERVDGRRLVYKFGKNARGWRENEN
The method, boiled down:
as §1

The next assay addresses SPI1 (Homo sapiens, UniProt P17947 1-270). The method, boiled down: as §1
The next assay has as its target SPIB (Homo sapiens, UniProt Q01892 1-262). The gist of the method:
as §1

The target of the next assay is T6, ELK3 (Homo sapiens, UniProt P41970 1-407).
T6 sequence: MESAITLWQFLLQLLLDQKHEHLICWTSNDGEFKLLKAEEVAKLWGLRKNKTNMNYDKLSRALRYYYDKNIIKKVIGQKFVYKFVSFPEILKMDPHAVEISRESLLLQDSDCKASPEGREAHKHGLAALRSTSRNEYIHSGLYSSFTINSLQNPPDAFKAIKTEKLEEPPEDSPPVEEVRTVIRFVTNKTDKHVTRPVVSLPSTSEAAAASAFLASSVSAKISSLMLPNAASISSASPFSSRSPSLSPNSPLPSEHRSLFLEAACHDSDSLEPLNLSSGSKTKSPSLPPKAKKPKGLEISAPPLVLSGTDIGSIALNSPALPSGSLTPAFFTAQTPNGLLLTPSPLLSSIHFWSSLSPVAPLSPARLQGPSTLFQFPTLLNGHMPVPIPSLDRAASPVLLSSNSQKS
The gist of the method: as §1

ELF1, sequence (P32519 whole entry): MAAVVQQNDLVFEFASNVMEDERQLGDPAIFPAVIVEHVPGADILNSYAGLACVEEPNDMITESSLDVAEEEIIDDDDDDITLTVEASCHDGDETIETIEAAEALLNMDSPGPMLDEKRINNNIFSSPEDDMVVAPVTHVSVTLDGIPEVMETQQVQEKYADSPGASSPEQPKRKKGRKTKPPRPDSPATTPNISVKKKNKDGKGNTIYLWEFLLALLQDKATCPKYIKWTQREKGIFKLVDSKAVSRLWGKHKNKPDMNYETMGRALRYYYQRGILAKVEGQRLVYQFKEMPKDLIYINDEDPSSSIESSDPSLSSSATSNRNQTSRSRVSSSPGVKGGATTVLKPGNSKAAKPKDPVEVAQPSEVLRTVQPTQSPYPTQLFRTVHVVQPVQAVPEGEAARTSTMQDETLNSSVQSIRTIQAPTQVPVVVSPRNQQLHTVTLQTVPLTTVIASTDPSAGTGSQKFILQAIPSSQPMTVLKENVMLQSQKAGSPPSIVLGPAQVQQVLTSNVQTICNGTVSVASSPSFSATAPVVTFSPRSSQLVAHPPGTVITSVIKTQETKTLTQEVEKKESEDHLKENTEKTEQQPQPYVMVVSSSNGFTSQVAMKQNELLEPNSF
SPIB, sequence (Q01892 whole entry): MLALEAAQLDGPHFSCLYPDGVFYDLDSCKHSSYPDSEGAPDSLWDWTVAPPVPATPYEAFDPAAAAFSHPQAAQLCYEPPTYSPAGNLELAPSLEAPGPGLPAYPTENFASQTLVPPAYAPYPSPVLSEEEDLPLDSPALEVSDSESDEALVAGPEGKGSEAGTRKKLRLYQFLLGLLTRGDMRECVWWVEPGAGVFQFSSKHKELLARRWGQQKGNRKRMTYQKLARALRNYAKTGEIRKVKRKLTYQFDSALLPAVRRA

For the sequence TCACGA, the binding signal with FLI1 was 1.09 fold enrichment (6-mer frequency, TF over GST control); in the assay with ELK1, 1.19 fold enrichment (6-mer frequency, TF over GST control); with GABPA, 1.09 fold enrichment (6-mer frequency, TF over GST control); with ERG, 1.1 fold enrichment (6-mer frequency, TF over GST control); with ELF1 it was 1.13 fold enrichment (6-mer frequency, TF over GST control); with EHF, 1.21 fold enrichment (6-mer frequency, TF over GST control). For the same sequence, the binding signal with SPI1 is 1.06 fold enrichment (6-mer frequency, TF over GST control); with SPIB it was 1.04 fold enrichment (6-mer frequency, TF over GST control); in the assay with ELK3 it was 1.21 fold enrichment (6-mer frequency, TF over GST control).

For the sequence TCCGAT, the binding signal with FLI1 was 1.32 fold enrichment (6-mer frequency, TF over GST control); with ELK1 it was 1.37 fold enrichment (6-mer frequency, TF over GST control); with GABPA, 1.17 fold enrichment (6-mer frequency, TF over GST control); with ERG, 1.51 fold enrichment (6-mer frequency, TF over GST control); in the assay with ELF1, 1.27 fold enrichment (6-mer frequency, TF over GST control); with EHF, 1.36 fold enrichment (6-mer frequency, TF over GST control). Also, the binding signal in the assay with SPI1 is 1.29 fold enrichment (6-mer frequency, TF over GST control); in the assay with SPIB it was 1.24 fold enrichment (6-mer frequency, TF over GST control); with ELK3, 1.27 fold enrichment (6-mer frequency, TF over GST control).

For CCGTTC, the binding signal is 1.32 fold enrichment (6-mer frequency, TF over GST control) in the assay with FLI1; 1.38 fold enrichment (6-mer frequency, TF over GST control) in the assay with ELK1; 1.39 fold enrichment (6-mer frequency, TF over GST control) with GABPA; 1.38 fold enrichment (6-mer frequency, TF over GST control) with ERG; 1.46 fold enrichment (6-mer frequency, TF over GST control) with ELF1; 1.5 fold enrichment (6-mer frequency, TF over GST control) in the assay with EHF. The binding signal in the assay with SPI1 was 1.39 fold enrichment (6-mer frequency, TF over GST control); in the assay with SPIB, 1.47 fold enrichment (6-mer frequency, TF over GST control); with ELK3, 1.4 fold enrichment (6-mer frequency, TF over GST control).

Take TCAAAA: the binding signal was 1.12 fold enrichment (6-mer frequency, TF over GST control) with FLI1; 1.12 fold enrichment (6-mer frequency, TF over GST control) with ELK1; 1.23 fold enrichment (6-mer frequency, TF over GST control) with GABPA; 1.14 fold enrichment (6-mer frequency, TF over GST control) with ERG; 1.19 fold enrichment (6-mer frequency, TF over GST control) in the assay with ELF1; 1.1 fold enrichment (6-mer frequency, TF over GST control) with EHF. Further, the binding signal with SPI1 is 1.3 fold enrichment (6-mer frequency, TF over GST control); with SPIB it was 1.15 fold enrichment (6-mer frequency, TF over GST control); with ELK3 it was 1.17 fold enrichment (6-mer frequency, TF over GST control).

Regarding TTTTTG, the binding signal in the assay with FLI1 is 1.43 fold enrichment (6-mer frequency, TF over GST control); in the assay with ELK1, 1.29 fold enrichment (6-mer frequency, TF over GST control); with GABPA it was 1.38 fold enrichment (6-mer frequency, TF over GST control); with ERG it was 1.33 fold enrichment (6-mer frequency, TF over GST control); in the assay with ELF1 it was 1.4 fold enrichment (6-mer frequency, TF over GST control); with EHF, 1.27 fold enrichment (6-mer frequency, TF over GST control). The binding signal in the assay with SPI1 is 1.54 fold enrichment (6-mer frequency, TF over GST control); in the assay with SPIB it was 1.5 fold enrichment (6-mer frequency, TF over GST control); with ELK3 it was 1.4 fold enrichment (6-mer frequency, TF over GST control).

In the case of ATCATC, the binding signal with FLI1 is 1.17 fold enrichment (6-mer frequency, TF over GST control); in the assay with ELK1 it was 1.2 fold enrichment (6-mer frequency, TF over GST control); in the assay with GABPA, 1.19 fold enrichment (6-mer frequency, TF over GST control); with ERG, 1.17 fold enrichment (6-mer frequency, TF over GST control); in the assay with ELF1, 1.25 fold enrichment (6-mer frequency, TF over GST control); with EHF, 1.25 fold enrichment (6-mer frequency, TF over GST control). The binding signal with SPI1 was 1.14 fold enrichment (6-mer frequency, TF over GST control); with SPIB it was 1.19 fold enrichment (6-mer frequency, TF over GST control); with ELK3 it was 1.08 fold enrichment (6-mer frequency, TF over GST control).

As for TACGAA, the binding signal in the assay with FLI1 was 1.15 fold enrichment (6-mer frequency, TF over GST control); with ELK1, 1.23 fold enrichment (6-mer frequency, TF over GST control); with GABPA, 1.3 fold enrichment (6-mer frequency, TF over GST control); with ERG, 1.23 fold enrichment (6-mer frequency, TF over GST control); with ELF1 it was 1.28 fold enrichment (6-mer frequency, TF over GST control); in the assay with EHF, 1.22 fold enrichment (6-mer frequency, TF over GST control). The binding signal in the assay with SPI1 was 1.15 fold enrichment (6-mer frequency, TF over GST control); with SPIB, 1.19 fold enrichment (6-mer frequency, TF over GST control); with ELK3 it was 1.25 fold enrichment (6-mer frequency, TF over GST control).

The values above are taken from article PMC7862700, “An all-to-all approach to the identification of sequence-specific readers for epigenetic DNA modifications on cytosine”.
